Experiment [1] is described as follows: qHTS assay to identify small molecule antagonists of the vitamin D receptor (VDR) signaling pathway - cell viability counter screen (AID 743225). Also: % is scaled to controls: 0 for no effect and ±100 for the full control effect; nearly all actives have a fitted effect of over 50% in size. The essentials: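 Parallel cytotoxicity test: VDR-UAS-bla HEK 293T, 3 nM (final) 1-alpha,25-dihydroxyvitamin D3 with test compound, 16 h, 37C. Endpoint is CellTiter-Glo luminescence in the same wells.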
Background: In qHTS, concentration-response curves come from the screen itself.

Experiment [2] can be described thus: qHTS assay to identify small molecule agonists of the NFkB signaling pathway - cell viability counter screen (AID 1159515; calls by dose curve; also: series mostly up to about 61 µM; % is scaled to controls: 0 for no effect and ±100 for the full control effect; nearly all actives have a fitted effect of over 55% in size). A digest of the protocol:
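NFkB-bla ME-180 cells, 2,000/well, were plated overnight at 37 C, 5% CO2, then exposed to compounds in DMSO for 5 hr. After the bla FRET read, CellTiter-Glo was added to the same wells; luminescence was read after 30 min at room temperature.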

Experiment [3] in a line: qHTS assay to identify small molecule agonists of the endoplasmic reticulum stress response signaling pathway (AID 1159516; active = well fitted activation curve with a large enough effect in the signal ratio in the repeat runs, not every such curve was filed as active; the % refers to the signal ratio; also: % is scaled to controls: 0 for no effect and ±100 for the full control effect). The essentials:
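CellSensor ESRE-bla HeLa cells, carrying a beta-lactamase reporter driven by the ER stress response element, were plated overnight and exposed to compounds for 5 hr at 37 C. Reporter activity was read as FRET substrate fluorescence after 2 hr at room temperature.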

Experiment [4] is described as follows: qHTS assay to identify small molecule agonists of the endoplasmic reticulum stress response signaling pathway - cell viability counter screen (AID 1159517; calls by dose curve; also: series mostly up to about 61 µM; % is scaled to controls: 0 for no effect and ±100 for the full control effect; nearly all actives have a fitted effect of over 50% in size). A digest of the protocol:
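Cells, HeLa ESRE-bla; density, 1,500/well; dosing, 5 hr at 37 C, 5% CO2; readout, CellTiter-Glo luminescence after 30 min RT.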

Experiment [5] can be described thus: qHTS assay to identify small molecule antagonists of the retinoid-related orphan receptor gamma (ROR-gamma) signaling pathway - cell viability counter screen (AID 1159520). Also: % is scaled to controls: 0 for no effect and ±100 for the full control effect; nearly all actives have a fitted effect of over 50% in size. The essentials:
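Cytotoxicity was read from cellular ATP (CellTiter-Glo luminescence) after 16 hr at 37 C with 1 uM doxycycline induction. The inducer was added 2 hr after compound transfer to Tet-on ROR gamma CHO cells.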

In experiment [6] the target is Nuclear receptor ROR-gamma (Homo sapiens) (UniProt P51449). The experiment can be described thus: qHTS assay to identify small molecule antagonists of the retinoid-related orphan receptor gamma (ROR-gamma) signaling pathway (AID 1159521;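 also: CHO cells with doxycycline inducible ROR-gamma driving an RORE luciferase reporter; top concentration of the series differs between compounds; % is scaled to controls: 0 for no effect and ±100 for the full control effect; nearly all actives have a fitted effect of over 50% in size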). The essentials: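 Decreased RORE-driven luciferase luminescence indicates antagonism. Tet-on RORγ CHO cells received compound, then 1 uM final doxycycline 2 h later; signal read after 16 h incubation.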

Experiment [7] in a line: qHTS assay to identify small molecule agonists of the AP-1 signaling pathway - cell viability counter screen (AID 1159525; calls by dose curve; also: nearly all actives have a fitted effect of over 55% in size). A digest of the protocol:
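Luminescent ATP readout (Cell Titer Glo, 30 min RT), normalised to DMSO and tetra n-octyl ammonium bromide controls. Cells were ME-180 AP-1-bla in 0.5% dialyzed FBS Opti-MEM, with a 5 h, 37 °C compound exposure.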

Experiment [8] is described as follows: qHTS assay to identify small molecule agonists of the AP-1 signaling pathway (AID 1159526; calls by dose curve; also: % is scaled to controls: 0 for no effect and ±100 for the full control effect).
Experiment [9] deals with Retinoic acid receptor RXR-alpha (Homo sapiens) (UniProt P19793). Description: qHTS assay to identify small molecule agonists of the RXR signaling pathway (AID 1159527; calls by dose curve; also: % is scaled to controls: 0 for no effect and ±100 for the full control effect; nearly all actives have a fitted effect of over 35% in size). A digest of the protocol: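 16 hr incubation of compound-treated RXR-alpha-UAS-bla HEK 293T cells (2% charcoal-stripped FBS, 37 C) preceded a 2 hr room-temperature LiveBLAzer FRET substrate step and blue/green fluorescence measurement.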

The nature of experiment [10]: qHTS assay to identify small molecule antagonists of the retinoid acid receptor (RAR) signaling pathway - cell viability counter screen (AID 1159551). Also: % is scaled to controls: 0 for no effect and ±100 for the full control effect; nearly all actives have a fitted effect of over 35% in size. The essentials:
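C3RL4 cells were seeded overnight at 37 C, then treated with compounds plus 1 uM (final) retinol for 6 h at 37 C. Viability was read as ATP by CellTiter-Glo luminescence after 30 min at room temperature.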

Experiment [11] in a line: qHTS assay to identify small molecule antagonists of the retinoic acid receptor (RAR) signaling pathway (AID 1159552; also: nearly all actives have a fitted effect of over 50% in size; also: potency is read from the fitted curve at half-maximal effect; as to activity, negative = inhibition: % is scaled to controls: 0 for no effect and ±100 for the full control effect). A digest of the protocol:
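C3RL4 RARE-luc cells, overnight plating; retinol 1 uM final added right after compound; 6 hr 37 C; luciferase read at 30 min RT.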

Experiment [12] can be described thus: qHTS assay to identify small molecule agonists of the retinoic acid receptor (RAR) signaling pathway (AID 1159553). Also: % is scaled to controls: 0 for no effect and ±100 for the full control effect. The essentials:
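C3RL4 cells carrying a RARE luciferase reporter were plated overnight at 37 C, then exposed to compounds in DMSO for 6 hr at 37 C and 5% CO2. Luminescence was read 30 min after luciferase reagent addition at room temperature.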

Experiment [13] is described as follows: qHTS assay to identify small molecule antagonists of the estrogen related receptor (ERR) signaling pathway from Tox21 library - cell viability counter screen (AID 1224834). Also: % is scaled to controls: 0 for no effect and ±100 for the full control effect; nearly all actives have a fitted effect of over 30% in size. A digest of the protocol: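 ERR reporter cells were plated 6 h before compound addition, then exposed to test compounds in DMSO for 17.5 h at 37 C. Viability was read as CellTiter-Fluor fluorescence after a 30-minute incubation at 37 C.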

A short description of experiment [14]: qHTS assay to identify small molecule agonists of the RXR signaling pathway - cell viability counter screen (AID 1159529). The essentials: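 In this parallel viability measure, GeneBLAzer RXR-alpha HEK 293T cells (2% charcoal-stripped FBS) were given a 5 hr preincubation, treated with compounds 16 hr at 37 C, and read by CellTiter-Glo luminescence.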

Inconclusive results are not listed. A number with no mark means an inactive call. The source made the active and inactive calls. Unless noted, calls follow the shape of the dose curve; as a rule, active = well fitted curve in the direction sought with a large enough effect in the repeat runs; inconclusive = weak or mixed curves; inactive = no such curve, though single readings can be large; an effect the other way counts as inactive or inconclusive.

Retinoic acid receptor RXR-alpha (Homo sapiens), sequence (P19793 whole entry, looked up): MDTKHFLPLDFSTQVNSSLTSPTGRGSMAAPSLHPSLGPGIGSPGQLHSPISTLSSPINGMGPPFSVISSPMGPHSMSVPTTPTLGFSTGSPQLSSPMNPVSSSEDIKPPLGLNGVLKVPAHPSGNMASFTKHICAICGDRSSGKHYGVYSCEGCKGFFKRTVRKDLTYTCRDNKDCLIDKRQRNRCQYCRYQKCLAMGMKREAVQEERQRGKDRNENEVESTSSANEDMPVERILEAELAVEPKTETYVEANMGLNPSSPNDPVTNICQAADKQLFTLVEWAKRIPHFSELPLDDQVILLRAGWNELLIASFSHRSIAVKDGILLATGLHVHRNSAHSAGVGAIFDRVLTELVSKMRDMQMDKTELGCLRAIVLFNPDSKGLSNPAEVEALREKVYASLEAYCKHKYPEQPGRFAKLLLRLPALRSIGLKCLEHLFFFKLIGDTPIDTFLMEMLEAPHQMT

For the molecule `c1ccc(CCc2ccccc2)cc1`, the molecule was called inactive in experiment [1], in experiment [2], in experiment [3], in experiment [4], in [5] and in [7]. Further, the outcome in experiment [8] and in experiment [10] was inactive. The Potency entry in experiment [6], in experiment [9], in [11], in [12] and in experiment [13] was “inactive” throughout.
`COC(=O)C1=C(C)NC(C)=C(C(=O)OC(C)C)C1c1cccc2nonc12` (stereo not drawn): the result in [1], in experiment [2], in experiment [3], in [4], in [5] and in [7] was inactive. The outcome in experiment [8] and in [10] was inactive. Besides, the Potency entry in experiment [6], in experiment [9] and in [12] was “inactive” throughout. For the same molecule, the Potency in experiment [11] was 21.1 µM (active).
As to `CNCCO`, the outcome in experiment [1], in [2], in experiment [3], in experiment [4], in experiment [5] and in experiment [7] was inactive. The molecule was classed as inactive in [8] and in [10]. For the same molecule, the Potency result in experiment [6], in experiment [9] and in experiment [14] was “inactive” each time.
For the molecule `CCN[C@@H]1C[C@H](N)[C@@H](OC2OC(CN)=CCC2N)[C@H](O)[C@H]1O[C@H]1OC[C@](C)(O)[C@H](NC)[C@H]1O` (stereo partly drawn), the viability change, negative = cytotoxic in [1] was 2.46% [at 0.628 µM]; in experiment [7] it was 0.839% [at 0.29 µM]; in [13], 5.78% [at 0.349 µM]. For the same molecule, the activity, negative = cytotoxic in experiment [2] is 6.29% [at 0.628 µM]. Besides, the activation in experiment [3] is 0.974% [at 0.628 µM]; in [8], -3.82% [at 0.29 µM]; in [9], 6.62% [at 0.29 µM]; in [12], 1.16% [at 0.756 µM]. Further, the activity change, negative = cytotoxicity is -1.46% [at 0.628 µM] in experiment [4] and 2.69% [at 0.349 µM] in [10]. In [5], the activity, negative = cytotoxicity was 3.44% [at 0.349 µM]. Moreover, the activity change, negative = inhibition in experiment [6] was 45.3% [at 0.35 µM]. In addition, in [11], the activity, negative = inhibition was 11.8% [at 0.349 µM].
On to `CCCCS(=O)(=O)N[C@@H](Cc1ccc(OCCCCC2CCNCC2)cc1)C(=O)O`, for which the call in [1], in experiment [2], in experiment [3], in experiment [4], in experiment [5] and in experiment [7] was inactive. Also, the molecule was called inactive in experiment [8]. Also, the Potency result in [6], in experiment [9], in [14], in experiment [12] and in [13] was “inactive” throughout.
As to `Cc1ncc(COP(=O)(O)O)c(C=O)c1O`, the call in experiment [1], in [2], in experiment [3], in experiment [4], in experiment [5] and in [7] was inactive. Also, the outcome in experiment [8] was inactive. Further, the Potency result in experiment [6], in experiment [9], in experiment [14] and in experiment [12] was “inactive” in each case.
Take `Cc1ccc(C(=O)c2ccccc2)cc1`: the result in [1], in experiment [2], in [3], in experiment [4], in [5] and in experiment [7] was inactive. In addition, in experiment [8], the outcome was inactive. Besides, the Potency result in experiment [6], in experiment [9], in experiment [14], in [11] and in [13] was “inactive” in each case.
As for `CC(C#N)(CCC(=O)O)N=NC(C)(C#N)CCC(=O)O` (stereo not drawn), the molecule was classed as inactive in [1], in [2], in experiment [3], in experiment [4], in experiment [5] and in [7]. Besides, the molecule was classed as inactive in [8] and in [10]. Moreover, the Potency entry in experiment [6], in experiment [9] and in [14] was “inactive” each time.
On to `CC(C)(N)C#N`, for which the outcome in [1], in experiment [2], in experiment [3], in experiment [4], in [5] and in [7] was inactive. The molecule was called inactive in experiment [8] and in experiment [10]. Moreover, the Potency result in experiment [6], in [9] and in experiment [14] was “inactive” throughout.
As for `CCCCN(CCC(=O)OCC)C(C)=O`, the molecule was classed as inactive in experiment [1], in [2], in [3], in experiment [4], in [5] and in experiment [7]. Also, the result in experiment [8] and in experiment [10] was inactive. Besides, the Potency entry in experiment [6], in experiment [9], in experiment [14] and in experiment [13] was “inactive” in each case.

The record behind these values is PubChem BioAssay (Tox21).
